Publication PMC5540273 (PLoS ONE, 2017)

Experiments:
Details in all cases: concentration: 1 μM, replicates: in singlicate; n = 1
PAK3 = test system: PAK3
PAK4 = test system: PAK4
PAK6 = test system: PAK6
PAK7 = test system: PAK7
PCTK1 = test system: T1, PCTK1
T1 construct: gene CDK16

PCTK2 = test system: T2, PCTK2
T2 construct: gene CDK17

PCTK3 = test system: T3, PCTK3
T3 construct: gene CDK18

PDGFRA = test system: PDGFRA
PDGFRB = test system: PDGFRB
PDPK1 = test system: PDPK1
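Further: KINOMEscan kinase panel screen.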

Compound	%Inh (PAK3) [%]	%Inh (PAK4) [%]	%Inh (PAK6) [%]	%Inh (PAK7) [%]	%Inh (PCTK1) [%]	%Inh (PCTK2) [%]	%Inh (PCTK3) [%]	%Inh (PDGFRA) [%]	%Inh (PDGFRB) [%]	%Inh (PDPK1) [%]
COC(=O)C(Cc1ccccc1)NC(=O)NC1CCN(c2ccnc(Nc3ccc(F)cc3)n2)C1 (stereo not shown) [GSK1379714]	16	0	0	7	5	9	0	7	23	4
COc1ccc(Nc2nccc(N3CCC(NC(=O)c4cc5ccccc5s4)C3)n2)cc1 (stereo not shown) [GSK1379738]	0	0	2	0	15	0	0	0	26	0
COc1ccc(Nc2nccc(N3CCC(NC(=O)C(C)c4ccc(Cl)cc4)CC3)n2)cc1 (stereo not shown) [GSK1379812]	47	2	0	22	100	0	15	0	27	7
COc1ccc(CSc2nnc(-c3ccc4ncsc4c3)o2)cc1C(F)(F)F	9	0	9	1	0	0	0	0	0	10
COc1ccc(CSc2nnc(-c3ccc4nccn4c3)o2)cc1C(F)(F)F	0	16	35	22	13	8	3	28	0	0
Fc1ccc(-c2nc[nH]c2-c2ccncc2)cc1 [SB-217360]	0	13	2	0	0	0	0	0	0	0
Cc1ccc(NC(=O)Nc2ccccc2F)cc1-c1ccc(C(=O)Nc2ccncc2)cc1 [GSK1398477]	27	0	5	11	4	12	46	50	100	19
Cc1ccccc1-c1cc(-c2c[nH]nc2-c2ccccn2)ccn1 [GW680061]	0	0	0	0	2	7	20	0	41	0
O=C(Nc1n[nH]c2cc(-c3ccsc3)ccc12)C1CC1 [SB-732932]	0	22	7	0	13	31	8	57	80	0
Fc1ccc(-c2nc3n(c2-c2ccncc2)CCS3)cc1 [GI98581]	42	0	0	0	12	0	20	0	16	36
COc1ccc(CSc2nnc(-c3ccc4c(c3)CCO4)o2)cc1	0	0	0	0	0	5	0	0	0	0
CC(=O)c1cccc(NC(=O)NC2CCN(c3ccnc(Nc4ccc(F)cc4)n3)C2)c1 (stereo not shown) [GSK1379710]	0	0	0	20	8	19	24	10	43	0
Cc1cnc(N)c(/C=C/c2cncc(C(=O)NCCc3ccc(Cl)cc3Cl)c2)c1.Cl [GSK190937]	0	0	0	7	1	0	0	96.4	98.8	0
COc1ccc(Nc2nccc(-c3ccc(NC(=O)c4cc5cc(F)ccc5[nH]4)cc3)n2)cc1 [GSK1229496]	0	0	0	5	0	0	0	0	47	0
CNc1cc(-c2ccc3c(N)n[nH]c3c2)nc(N)n1 [GSK2224810]	0	0	0	17	0	16	0	0	44	–
O=C1NC(=O)C(c2ccc(Cl)cc2)=C1Nc1cccc(Cl)c1 [SB-317651]	14	18	0	0	0	15	12	9	0	0
CSc1ccc(-c2nc3n(c2-c2ccncc2)CCC3)cc1 [SKF-105561]	0	0	0	0	3	5	0	28	0	0
Cc1ccccc1Cn1ccn2c(=O)cc(N3CCOCC3)nc12 [GSK2269905]	0	0	0	0	1	0	0	0	13	0

Compound	%Inh (PAK3) [%]	%Inh (PAK4) [%]	%Inh (PAK6) [%]	%Inh (PAK7) [%]	%Inh (PCTK1) [%]	%Inh (PCTK2) [%]	%Inh (PCTK3) [%]	%Inh (PDGFRA) [%]	%Inh (PDGFRB) [%]	%Inh (PDPK1) [%]
COC(=O)c1cccc(NC(=O)NC2CCN(c3ccnc(Nc4ccc(F)cc4)n3)C2)c1 (stereo not shown) [GSK1379725]	0	0	0	0	10	0	12	0	36	0
COC(=O)c1cccc(NC(=O)NC2CCN(c3ccnc(Nc4ccc(OC)cc4)n3)C2)c1 (stereo not shown) [GSK1379746]	0	0	0	0	0	0	0	0	35	0
O=C(Nc1n[nH]c2nc(-c3cccs3)c(Br)cc12)C1CCCC1 [SB-743341]	0	0	9	0	46	54	56	32	74	0
CC(C)c1cc(-c2ccc3c(N)n[nH]c3c2)nc(N)n1 [GSK2250882]	0	0	0	6	0	9	11	0	18	74
CNCc1ccc2nc(NC(=O)c3ccc(C(C)(C)C)cc3)cn2c1	4	4	0	0	41	3	0	73	74	3
Cc1nccc(-c2c(-c3ccc(F)cc3)ncn2CCCN2CCOCC2)n1.Cl [SB-282975]	0	0	0	0	1	3	10	0	0	29
O=C(Nc1n[nH]c2nc(-c3cccs3)c(Br)cc12)C1CC1 [SB-735297]	0	0	3	0	28	40	6	0	43	0
FC(F)(F)c1ccccc1-c1cc(-c2c[nH]nc2-c2ccccn2)ccn1 [GW679396]	8	0	3	0	0	10	7	0	19	18
COc1cc2ncnc(Nc3cccc(Br)c3)c2cc1OC.Cl [GI230329]	0	0	0	12	0	0	2	0	16	11
CNc1nc(-c2ccc3c(N)n[nH]c3c2)cc(N2C[C@@H](C(=O)Nc3ccccc3)CC[C@H]2C)n1 [GSK2298859]	0	0	2	20	2	0	9	0	10	83
Cc1ccc(NC(=O)c2ccc(Cl)cc2)cc1-c1ccc(C(=O)Nc2ccncc2)cc1 [GSK1398467]	19	0	0	65	0	0	0	66	100	0
Cc1ccc(-c2nc(Nc3ccncc3)c3ccccc3n2)s1 [GSK189015]	6	4	8	0	7	0	30	0	22	26
Fc1ccc(-c2nn3cccc(F)c3c2-c2ccncc2)cc1 [GW475620]	20	0	0	0	6	0	0	0	3	0
COc1ccc(Nc2nccc(NCCNC(=O)Nc3cc(C)ccc3C)n2)cc1 [GSK1379899]	22	0	0	0	2	0	2	0	5	0
Cn1cncc1-c1cc2c(Nc3ccc(OCc4ccccc4)cc3)ncnc2cn1 [GW281179]	0	0	0	0	11	0	21	0	16	0
Cn1cnc2c(N)ncnc21 [SKF-97623]	0	0	0	0	0	0	0	100	0	0
Cc1ccc(NC(=O)Nc2ccc(Cl)cc2)cc1-c1ccc(C(=O)Nc2ccncc2)cc1 [GSK1398472]	21	0	0	0	5	0	0	10	99.7	0
